This is one part of a sample in which hits are shown more often than they occur.
HT1080 IDH1KD tx = HT-1080 IDH1 knockdown cell toxicity (counter line). HT-1080 IDH1 knockdown viability, ATP luminescence, 48 h. Potency, µM (doses to about 46.1 µM), inactives show at the highest dose activity, negative = toxicity, usual class: cytotoxic. AID 686971. hit rate 2% among 360,000;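 note: potency is the fitted concentration of half-maximal effect; 0% = DMSO wells and -100% = cell-free medium wells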
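After a 2 h attachment period, IDH1KD HT-1080 cells took pin-transferred compound for 48 h at 37 °C; ATP-based luminescence after 10 min room-temperature reagent incubation reported viability.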
TDP1 cell CPT = growth inhibition of DT40 Tdp1-/-;hTDP1 cells with camptothecin (screen for TDP1 inhibitors) | chicken DT40 Tdp1-/-;hTDP1 cells + 20 nM CPT, ATP luminescence, 48 h | Potency, µM (series often up to 46.2 µM), inactives show at the highest dose activity change, negative = growth inhibition, usual class: inhibitors | hit rate 12% among 420,000 | AID 686979; note: potency is the fitted concentration of half-maximal effect; nearly all actives have a fitted effect of over 55% in size
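Cell growth measured by CellTiter-Glo luminescence after a minimum 48 h, 37 C compound exposure with 20 nM CPT in Tdp1-knockout DT40 cells stably expressing hTDP1, seeded 400/well; qHTS titration format.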
ALOX12 inh = blocks human arachidonate 12S-lipoxygenase | Potency, µM (top dose mostly 108 µM), without a hit: at the top dose activity change, negative = inhibition, usual class: inhibitors | hit rate 1.1% among 580,000 | purified 12hLO, xylenol orange hydroperoxide absorbance; note: potency is the fitted concentration of half-maximal effect
Target sequence (P18054 whole entry, looked up): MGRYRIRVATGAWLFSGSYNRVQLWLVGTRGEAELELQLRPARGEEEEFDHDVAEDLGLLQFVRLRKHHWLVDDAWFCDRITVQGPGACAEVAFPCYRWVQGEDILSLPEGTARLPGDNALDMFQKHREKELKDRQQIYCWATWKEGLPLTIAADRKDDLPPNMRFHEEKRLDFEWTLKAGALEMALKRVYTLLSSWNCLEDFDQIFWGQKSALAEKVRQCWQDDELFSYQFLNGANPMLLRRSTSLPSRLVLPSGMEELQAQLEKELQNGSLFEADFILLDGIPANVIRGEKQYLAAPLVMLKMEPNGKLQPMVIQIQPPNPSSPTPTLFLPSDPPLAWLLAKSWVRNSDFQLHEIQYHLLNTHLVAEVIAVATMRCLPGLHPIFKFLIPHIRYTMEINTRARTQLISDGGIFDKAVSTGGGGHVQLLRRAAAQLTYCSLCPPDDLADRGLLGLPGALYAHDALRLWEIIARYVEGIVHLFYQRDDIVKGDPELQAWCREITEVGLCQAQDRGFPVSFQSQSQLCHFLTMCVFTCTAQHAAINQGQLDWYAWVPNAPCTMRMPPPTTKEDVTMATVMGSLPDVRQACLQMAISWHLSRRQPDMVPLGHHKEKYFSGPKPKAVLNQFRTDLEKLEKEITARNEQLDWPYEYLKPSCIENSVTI
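Purified human 12hLO (150 nM final) in 25 mM Hepes, 0.01% Triton X-100, pH 7.0 was preincubated 15 min at room temperature with compound. Then 40 uM arachidonic acid was added, 30 min. Hydroperoxide was read by Fe-XO absorbance ratio 573/405 nm.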
TDP1 cell noCPT = qHTS for Inhibitors of human tyrosyl-DNA phosphodiesterase 1 (TDP1): qHTS in cells in absence of CPT | DT40 Tdp1-/- hTDP1 cells, no CPT, ATP luminescence, 48 h | Potency, µM (doses to about 46.2 µM), for the others: at the highest dose activity change, negative = growth inhibition, usual class: inhibitors | hit rate 15% among 420,000; note: potency is the fitted concentration of half-maximal effect; nearly all actives have a fitted effect of over 55% in size
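A cellular qHTS used chicken DT40 cells lacking endogenous Tdp1 but carrying stably transfected human TDP1. Compounds were applied without camptothecin, and cell growth kinetics were judged by ATP-dependent luminescence after ≥48 hr.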
HT1080NT lethal = kills 2HG-producing HT-1080-NT fibrosarcoma cells | HT-1080-NT fibrosarcoma viability, CellTiter-Glo ATP luminescence, 48 h | Potency, µM (titrated, usually from 46.1 µM), for inactives: top-dose activity, negative = less viability, usual class: cytotoxic | hit rate 1.6% among 360,000 | AID 686970;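 note: NT is the 2HG producing partner of a matched IDH1 knockdown line; potency is the fitted concentration of half-maximal effect; 0% = DMSO-treated cells and -100% = media-only wells without cells; nearly all actives have a fitted effect of over 55% in size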
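A 48-hour cytotoxicity screen used HT-1080-NT cells plated 2 hours before compound delivery. ATP-based CellTiter-Glo luminescence measured viability, normalized to DMSO and no-cell controls.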
IL-1B inflam inh = blocks inflammasome-driven IL-1 beta release | THP-1 LPS/ATP IL-1B secretion, AlphaLISA, 16 h; active compounds read low | activity change, % at 57.5 µM | hit rate 4.7% among 360,000 | AID 743279; in the data active = activity change below about -50%; inconclusive = mostly about -30% to -49%
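Secreted IL-1B measured by AlphaLISA bead assay after 16 h compound exposure of THP-1 cells; compounds (final up to 57.5 uM) added 1 h before LPS (250 ng/mL) and ATP (1.25 mM) stimulation; lower signal means less secretion.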
Starred values were filed as active, the others as inactive; u = inconclusive; x = no result given; [ ] = dose if it differs, or a comment. Unless noted, calls come from the whole dose curve; as a rule, active = well fitted curve in the direction sought with a large enough effect; inconclusive = small, poorly fitted or top-dose-only effect, or another doubt; inactive = no such curve, though single readings can be large; an effect the other way counts as inactive or inconclusive. Unless noted, % is set by controls: 0 for no effect and ±100 for the full control effect.

SMILES	HT1080 IDH1KD tx	TDP1 cell CPT	ALOX12 inh	TDP1 cell noCPT	HT1080NT lethal	IL-1B inflam inh
CC(C)Cc1ccc(S(=O)(=O)Nc2cccnc2)cc1	u	u	-10%	u	u	55
Cc1ccc(-c2csc3nc4cc(C(N)=O)ccc4c(=O)n23)cc1	-2%	-20%	18µM*	-23%	u	-18
c1ccc(Cn2cc(CN3CCN(c4ccncc4)CC3)c(-c3cc4ccccc4o3)n2)cc1	x	x	64%	x	x	x
CN1CCN(c2ncc3c(n2)CCN(Cc2ccc(Br)s2)C3)CC1	x	23µM*	4%	15µM*	x	x
Cc1ncoc1C(=O)N1CC(Oc2ccc(-c3nc(-c4ccccc4)no3)cc2)C1	x	x	49%	x	x	x
CSc1ncc(CN2CCCC(C(=O)Nc3ccc(-c4ccco4)cc3)C2)cn1 (stereo unspecified)	-5%	u	2%	u	7%	7
COc1ccc(C(C#N)=Cc2ccc(OC)c(OC)c2)cc1	0%	-29%	-21%	u	-3%	-14
O=C(Cn1nc(-c2ccccc2)c2ccccc2c1=O)N1CCCCC1	x	x	10%	x	x	x
CC1CN(c2ccc([N+](=O)[O-])cc2C#N)CC(C)O1 (stereo unspecified)	11%	4%	-9%	-7%	10%	1
O=C1C(=O)N(Cc2ccc(Cl)c(Cl)c2)c2ccccc21	x	2.7µM*	u	1.9µM*	x	x
Cc1ccc(NC(=O)N2CCCC(Cn3cnc4cccnc43)C2)cc1Cl (stereo unspecified)	x	x	66%	x	x	x
O=C(/C=C/c1ccc(Cl)c([N+](=O)[O-])c1)Nc1cccnc1	-1%	-25%	0%[57.4 µM]	-25%	-3%	-53*
Cc1ccc(S(=O)(=O)c2c[nH]c3cc4c(cc3c2=O)OCO4)cc1	x	x	-3%	x	x	x
COc1cc2nc(N3CCCN(C)CC3)nc(NC3CCN(C)CC3)c2cc1OC	-11%	13µM*	x	18µM*	-9%	x
CCN(CC)C(=O)CSc1nnc(-c2ccc(S(=O)(=O)N3CCCC3)cc2)o1	2%	-8%	-11%	-10%	9%	0
CCNc1ncc(C(=O)N[C@H](c2cnn(C)c2)C2CC(O)C2)cn1 (stereo partly specified)	x	x	61%	x	x	x
OC(CN1CCN(c2ccccc2Cl)CC1)c1ccccc1 (stereo unspecified)	u	-3%	-15%	-15%	16µM*	8
COc1ccc(-c2cc(CNC(=O)CCl)on2)cc1	u	u	3%	u	u	-92*
CC1(C)CC(C#N)(N2CCOCC2)CCO1 (stereo unspecified)	0%	2.9µM*	u	u	0%	15
Cc1ccc(C)c(N2CCN(C(=O)c3ccc4c(c3)N(Cc3ccc(F)cc3)C(=O)c3ccccc3S4=O)CC2)c1 (stereo unspecified)	x	18µM*	-28%	10µM*	x	x
COc1ccc(/C=N/n2cnnc2)cc1Oc1nc(Cl)ncc1F	9%	6%	5%	9%	19%	11
CC(C)OCCCNc1ncnc2c1[nH]c1ccccc12	u	8.9µM*	21%	14µM*	u	-93*
CSc1ccc(/C=C(\C#N)C(=O)NC2CCCCC2C)cc1 (stereo unspecified)	u	u	-2%	10µM*	u	-120*
COc1ccc(-c2cc(C(=O)N/N=C/c3cccnc3)c3ccccc3n2)cc1	u	9.2µM*	0%	u	u	-12
Cc1ccc2cccc(Oc3nnnn3-c3ccccc3)c2n1	-8%	-16%	3%	-28%	-7%	2
SMILES	HT1080 IDH1KD tx	TDP1 cell CPT	ALOX12 inh	TDP1 cell noCPT	HT1080NT lethal	IL-1B inflam inh
CC1CCN(S(=O)(=O)c2ccc3c(c2)N(CC(=O)O)C(=O)CO3)CC1	x	15µM*	-13%	16µM*	x	x
Cc1ccc2nc(SCC(=O)Nc3ccc4c(c3)OCO4)[nH]c2c1	x	x	-17%	x	x	x
COc1cc(C(=O)/C=C/Nc2ccc(NC(C)=O)cc2)cc(OC)c1OC	18µM*	u	-6%	u	u	-20
CCOc1ccc2c(ccc(/C=C/c3cc(C)c4cccnc4c3O)[n+]2C)c1	23µM*	2.6µM*	x	5.2µM*	u	u
COc1c(C)c2c(c(O)c1CC=C(C)CCC(=O)OCCN1CCOCC1)C(=O)OC2	x	x	-29%[57.4 µM]	x	x	x
CC(C)c1ccc(NC(=S)N2CCN(Cc3ccccc3)CC2)cc1	-2%	u	-5%	26µM*	-1%	0
COC(=O)[C@@H]1C[C@H](NC(=O)CSC23CC4CC(CC(C4)C2)C3)CN1C	x	x	10%	x	x	x
CCC(C)C(NC(=O)c1ccccc1NC(=O)c1ccc(OC)cc1)C(=O)NCc1ccco1 (stereo unspecified)	u	-20%	2%	-52%	-30%	0
CN1CCN(c2ccc(NC(=S)NC(=O)c3cccc4c(Br)cccc34)cc2)CC1	-6%	21µM*	2%	18µM*	-23%	-17
Cc1[nH]c2ccccc2c1/C=N/NC(=O)c1cc(-c2ccncc2)nc2ccccc12	4.6µM*	5.8µM*	8%	5.2µM*	u	0
CCN=C1S/C(=C\c2cn(C(C)=O)nc2-c2ccccc2)C(=O)N1CC	-3%	16µM*	-10%	u	21%	-4
COc1ccc(C=C2Cc3ccccc3C2=O)cc1	-10%	-11%	6%	u	-1%	18
Cc1ccc(CNC(=O)CCC(=O)n2ncc3cc(C)ccc32)cc1	1%	-7%	10%	8%	9%	0
N#CCCn1nc(-c2ccc(F)cc2)c2ccccc2c1=O	x	x	7%	x	x	x
COc1ccc(S(=O)(=O)NCC(c2cccs2)N2CCc3ccccc3C2)cc1 (stereo unspecified)	-3%	-25%	4%	u	0%	-3
Cc1ccc2ccccc2c1C(O)c1ncc(-c2ccc(Cl)cc2)[nH]1 (stereo unspecified)	u	u	u	8.2µM*	u	13
Brc1ccc(-c2nc3ccccc3s2)s1	-11%	-13%	0%	-29%	-3%	0
O=C(Cn1nnc(-c2ccccc2)n1)N1CCC(c2nc3ccccc3s2)CC1	x	x	40µM*	x	x	x
CCc1nc2ccc(C(=O)Nc3ccc(OC)c(OC)c3)cn2c1N(C)Cc1ccc(N(C)C)cc1	5%	u	6%	u	5%	8
O=C(N1CCN(Cc2ccccc2)CC1)C(F)(F)C(F)(F)C(F)(F)C(F)(F)F	x	x	28µM*	x	x	x
CCCCNCCCOc1ccc(C)cc1Br	-27%	18µM*	-24%	16µM*	-13%	x

Screening data deposited in PubChem BioAssay by National Center for Advancing Translational Sciences (NCATS).
